Assay outcomes deposited in PubChem by several laboratories.
Beta cell apopt – blocks beta cell apoptosis. hit rate 0.8% among 300,000. AID 435005. INS-1E cytokine-induced death, ATP luminescence, 48 h; percent of positive-control rescue, neutral wells zero. protection from apoptosis, % (concentration not given with the values);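 active means Every replicate reaches about 75%, or at least half do and their mean reaches it too, limit read from the data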;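 further: higher means more ATP so stronger rescue from cytokine killing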
Mdm2-MdmX inh – human Mdm2/MdmX binding inhibition; O15151+Q00987; SaOS-2 split-luciferase Mdm2/MdmX complementation, luminescence; inhibition, % at 8 µM; hit rate 3% among 330,000;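 active means inhibition of at least 50% at 8 µM in the primary screen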
Target sequence (O15151 whole entry, looked up): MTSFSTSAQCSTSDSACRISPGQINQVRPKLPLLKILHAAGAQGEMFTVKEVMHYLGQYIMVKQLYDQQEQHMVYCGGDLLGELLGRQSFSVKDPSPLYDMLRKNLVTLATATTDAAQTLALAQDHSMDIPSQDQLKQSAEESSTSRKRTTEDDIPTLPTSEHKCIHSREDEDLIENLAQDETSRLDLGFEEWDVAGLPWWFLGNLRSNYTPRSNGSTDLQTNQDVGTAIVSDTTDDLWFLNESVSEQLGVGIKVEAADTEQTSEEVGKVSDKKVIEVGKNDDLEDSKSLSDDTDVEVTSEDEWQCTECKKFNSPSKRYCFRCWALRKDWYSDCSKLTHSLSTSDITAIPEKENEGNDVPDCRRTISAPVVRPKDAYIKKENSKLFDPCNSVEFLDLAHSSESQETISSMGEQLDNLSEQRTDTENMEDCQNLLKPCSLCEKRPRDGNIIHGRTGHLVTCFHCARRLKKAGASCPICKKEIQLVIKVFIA
Target sequence (Q00987 whole entry, looked up): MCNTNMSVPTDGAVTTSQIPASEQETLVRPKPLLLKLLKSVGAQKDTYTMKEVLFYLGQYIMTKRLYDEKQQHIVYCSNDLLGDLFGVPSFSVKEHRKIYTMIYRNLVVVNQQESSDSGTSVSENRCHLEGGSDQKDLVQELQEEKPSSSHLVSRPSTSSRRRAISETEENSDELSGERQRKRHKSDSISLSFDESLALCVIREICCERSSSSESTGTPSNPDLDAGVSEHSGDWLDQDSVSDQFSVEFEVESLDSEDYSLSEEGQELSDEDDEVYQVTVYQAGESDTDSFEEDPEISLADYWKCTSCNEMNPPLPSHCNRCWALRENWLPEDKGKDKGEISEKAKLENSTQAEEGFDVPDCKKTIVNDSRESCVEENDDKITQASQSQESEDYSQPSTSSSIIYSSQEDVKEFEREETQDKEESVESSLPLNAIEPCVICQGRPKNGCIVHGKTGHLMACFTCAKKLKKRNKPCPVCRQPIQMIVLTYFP
Jurkat NFkB inh – inhibitors of the PMA/ionomycin-induced NF-kB reporter in Jurkat cells; PMA/ionomycin-induced NF-kB luciferase reporter, luminescence; inhibition, % at 4 µM; hit rate 0.53% among 330,000; in the data active means inhibition above about 50%
697 NFkB inh – lowers PMA/ionomycin-induced NF-kB signal in 697 B cells; 697 B-cell NF-kB luciferase reporter, 16 h; inhibition, % at 4 µM; hit rate 0.33% among 330,000; in the data active means inhibition above about 35%
Gli-Sufu block – antagonists of Gli-Sufu signaling; hit rate 0.74% among 340,000; inhibition, % at 5 µM; Sufu-KO-LIGHT fibroblasts, Gli luciferase reporter luminescence;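 active means inhibition above about 55%, limit read from the data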
Mdm2 MdmX conf – human Mdm2/MdmX binding inhibition, confirmed; shares compounds with Mdm2-MdmX inh; hit rate 55% among 10,000; luminescent assay; inhibition, % at 8 µM; in the data active means inhibition above about 40%
Full FLuc ctr – counter-screen for Mdm2/MdmX inhibitors: full-length luciferase; AID 504607; shares compounds with Mdm2-MdmX inh; inhibition, % at 8 µM; hit rate 77% among 6,200; SaOS-2 full-length luciferase counterscreen, luminescence;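 active means mean inhibition at 8 µM reaching about 37%, which flags the compound as non-specific, limit read from the data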;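 further: p53-null SaOS-2 cells with luciferase driven by a doxycycline-inducible promoter; compound on cells about two nights before reading with doxycycline added after day one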
Hits are given with their value; . = inactive; / = no result given. Most compounds without a hit are left out; they make up all but 4% or so of the library.

SMILES	Beta cell apopt	Mdm2-MdmX inh	Jurkat NFkB inh	697 NFkB inh	Gli-Sufu block	Mdm2 MdmX conf	Full FLuc ctr
CC(NC(=O)/C(=C\c1ccco1)NC(=O)c1ccccc1Br)C(=O)O (configuration not stated)	.	.	.	.	.	/	/
COc1ccc(C(NC(=O)c2cccnc2)c2cc(Cl)c3cccnc3c2O)cc1OC (configuration not stated)	91	75	.	.	.	78	.
O=C(CNC(=O)c1ccc2c(c1)OCO2)N/N=C/c1cc(Br)ccc1O	81.0	51.6	.	.	.	58.5	47.0
CCOCCCNC(=S)Nc1ccc2nc3n(c(=O)c2c1)CCCCC3	.	.	.	.	.	/	/
O=C1OC(Nc2nc(-c3ccc(F)cc3)cs2)c2ccccc21 (configuration not stated)	.	62.6	.	.	.	.	/
Cc1cccc(N=C2NN=C(c3ccccc3F)CS2)c1C	.	.	.	.	.	/	/
COc1ccc(Cc2nnc(NC(=O)c3ccc(OC)c(OC)c3)s2)cc1	.	.	.	.	.	/	/
CCOc1ccc2nc(-c3ccccc3)nc(SCC(=O)Nc3ncc(C)s3)c2c1	.	75	.	.	.	.	/
c1ccc(-c2cn3ccccc3n2)cc1	/	/	/	/	.	/	/
CCCCn1c(=O)[nH]c(=O)c2c1nc(-c1ccc(-c3ccc(F)cc3)o1)n2C	.	73.9	.	.	.	.	/
Cc1nc(Nc2ccccc2)sc1C(=O)c1ccccc1	/	.	.	.	.	/	/
N#Cc1cc2c(nc1SCC(=O)N1CCOCC1)CCCCC2	/	81.1	.	.	.	85.5	115.4
COc1cc(/C=C(\C#N)c2ccccn2)cc(OC)c1O	.	.	.	.	.	/	/
O=c1c2ccccc2nc(SCCN2CCCCC2)n1CCc1ccccc1	.	.	.	.	.	/	/
O=C(NCCc1ccccn1)c1ccc2nc(Cc3ccccc3F)oc2c1	.	.	.	.	.	/	/
COc1ccc(-c2n[nH]c3c2CN(C(=O)c2ccc(OC)c(OC)c2)CC3)cc1	.	57.9	.	.	.	57.9	54.6
COc1cc(/C=C(\C#N)C(=O)NC2CCCCC2C)ccc1OS(=O)(=O)c1ccc(C)cc1 (configuration not stated)	.	100.3	.	.	.	.	/
CCCCC(=O)NC(c1ccco1)c1cc(Cl)c2cccnc2c1O (configuration not stated)	104	63	.	.	.	56	.
Oc1ccccc1CNc1ccc(Br)cn1	.	78	.	.	.	68	.
NC(=O)c1ccc(Cn2c(C(=O)c3ccc(Cl)cc3)c3ccccc3[n+]2[O-])cc1	.	.	.	.	.	/	/
COc1ccc(NC(=O)CSc2nc(C3CC3)nc3ccccc23)cc1	.	60	.	.	.	.	/
CC(=O)NC(c1cc(Cl)c2cccnc2c1O)C(C)C (configuration not stated)	103	66	.	.	.	43	37
CCCCN(CCCC)c1nc(-c2ccncc2)nc2ccccc12	/	56	.	.	.	.	/
CC(=O)Nc1ccc(NC(=O)CN(c2ccc(C(C)C)cc2)S(=O)(=O)c2ccccc2)cc1	.	.	.	.	.	/	/
CCOC(=O)c1cc(-c2ccccc2)sc1NC(=O)c1ccc(OC)cc1	.	75	.	.	.	.	/
COc1ccc(C(=O)NNC(=S)NC(=O)c2cccs2)cc1	.	.	.	.	.	/	/
